From PubChem BioAssay (NCI) come the findings set out here.

Structures are written as SMILES. About 83,000 compounds went through this panel and 20% of them were active in at least one assay; those are over-represented in the sample as a whole.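 Growth was measured after 48 h exposure to one concentration of compound in 96-well plates. Values under 10 count as active.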 Unmarked numbers belong to inactive results. Activity calls are given as the source filed them.

Test systems include HCT-15 colon; HT29 colon; SNB-19 CNS; U251 CNS; PC-3 prostate; SK-MEL-5 melanoma; UACC-62 melanoma; LOX IMVI melanoma; SK-MEL-28 melanoma; SK-MEL-2 melanoma; EKVX NSCLC; SN12C renal; UO-31 renal; TK-10 renal; ACHN renal; CAKI-1 renal; A498 renal; CCRF-CEM leukemia; MOLT-4 leukemia.
Experiment in all cases: NCI-60 one-dose screen, 48 h (100 = growth as untreated, 0 = no growth, -100 = all killed)
Holding throughout (conditions): 10 µM unless noted

In the case of `Brc1cccc(-c2cc(-c3ccc4nccnc4c3)[nH]n2)c1`, the growth was 9.57% [25 µM] (active) in the assay with HCT-15 colon; 5.66% [25 µM] (active) in the assay on HT29 colon; 30.5% [25 µM] with SNB-19 CNS; 21.7% [25 µM] in the assay on U251 CNS; 27% [25 µM] in the assay with PC-3 prostate; 20.9% [25 µM] in the assay with SK-MEL-5 melanoma. Also, the growth is 38.1% [25 µM] in the assay on UACC-62 melanoma; 18.6% [25 µM] in the assay with LOX IMVI melanoma; 64.9% [25 µM] with SK-MEL-28 melanoma; 46.3% [25 µM] with SK-MEL-2 melanoma; 16% [25 µM] in the assay on EKVX NSCLC; 35.5% [25 µM] in the assay on SN12C renal. The growth in the assay with UO-31 renal is 38.8% [25 µM]; in the assay with TK-10 renal it was 52.1% [25 µM]; with ACHN renal, 39.6% [25 µM]; with CAKI-1 renal it was 29.4% [25 µM]; in the assay on A498 renal, -9.23% [25 µM] (active); in the assay with CCRF-CEM leukemia it was 15.3% [25 µM]. Also, the growth in the assay on MOLT-4 leukemia is 30.2% [25 µM].

For the compound `O=C(c1c[nH]c(=O)c(-c2ccccc2)c1)c1ccccc1O`, the growth in the assay on HCT-15 colon is 97.7%; in the assay with HT29 colon, 101%; in the assay with SNB-19 CNS it was 81.5%; in the assay on U251 CNS, 89.2%; in the assay on PC-3 prostate it was 89.2%; with SK-MEL-5 melanoma it was 95.4%. Further, the growth in the assay on UACC-62 melanoma was 81.1%; in the assay on LOX IMVI melanoma it was 103%; in the assay on SK-MEL-28 melanoma, 93.5%; in the assay on SK-MEL-2 melanoma, 93.1%; in the assay with EKVX NSCLC it was 94.7%; with SN12C renal it was 85.2%. Further, the growth was 68.6% with UO-31 renal; 94.8% in the assay on TK-10 renal; 82.8% with ACHN renal; 85% with CAKI-1 renal; 76.8% with A498 renal; 99.5% in the assay on CCRF-CEM leukemia. Further, in the assay on MOLT-4 leukemia, the growth is 96.1%.

Consider `CC(C)CSc1nc(NN)c(C#N)c(-c2ccccc2)n1`, for which the growth in the assay on HCT-15 colon is 86.6%; in the assay with HT29 colon, 103%; in the assay on SNB-19 CNS, 88.8%; in the assay with U251 CNS, 95.3%; with PC-3 prostate it was 89.3%; with SK-MEL-5 melanoma, 91.1%. The growth in the assay with UACC-62 melanoma is 95.3%; in the assay with LOX IMVI melanoma it was 90.6%; with SK-MEL-28 melanoma, 107%; with SK-MEL-2 melanoma, 101%; in the assay on EKVX NSCLC, 91.4%; in the assay on SN12C renal it was 104%. Moreover, the growth was 81.7% in the assay with UO-31 renal; 110% in the assay on TK-10 renal; 92.8% in the assay on ACHN renal; 90.3% in the assay with CAKI-1 renal; 69.1% in the assay on A498 renal; 97.4% in the assay with CCRF-CEM leukemia. The growth with MOLT-4 leukemia is 104%.

In the case of `O=C(CN1CCN(c2cc3c(cc2F)c(=O)c(C(=O)N/N=C/c2ccccc2O)cn3C2CC2)CC1)N/N=C\c1ccccc1O`, the growth in the assay on HCT-15 colon is 18.4%; in the assay with HT29 colon, 39.2%; with SNB-19 CNS it was 29.9%; with U251 CNS, 24.8%; in the assay with PC-3 prostate, 30.3%; in the assay with SK-MEL-5 melanoma it was -47.5% (active). The growth in the assay on UACC-62 melanoma is 0.0993% (active); in the assay on LOX IMVI melanoma, 2.01% (active); in the assay on SK-MEL-28 melanoma, 20.7%; with SK-MEL-2 melanoma, 33.2%; in the assay with EKVX NSCLC, 23%; with SN12C renal, 24.7%. Further, the growth is 4.8% (active) in the assay with UO-31 renal; 43.2% in the assay on TK-10 renal; 13.5% with ACHN renal; 5.22% (active) with CAKI-1 renal; 86.1% in the assay with A498 renal; 8.24% (active) with CCRF-CEM leukemia. Moreover, the growth with MOLT-4 leukemia was 9.45% (active).

As to `C/C=C/C1=CN2C(=O)c3cc(OC4OC(C)C(NC)C(C)(O)C4O)c(C)cc3N=C[C@@H]2C1` (some centres not stated), the growth in the assay with HCT-15 colon was 4.13% (active); in the assay on HT29 colon it was 5.72% (active); in the assay with SNB-19 CNS, 14.7%; in the assay with U251 CNS, 9.48% (active); with PC-3 prostate, 7.19% (active); with SK-MEL-5 melanoma, -51.3% (active). The growth in the assay on UACC-62 melanoma is -80.4% (active); in the assay with LOX IMVI melanoma, -11.2% (active); in the assay with SK-MEL-28 melanoma, -24.2% (active); with SK-MEL-2 melanoma, 27.8%; with EKVX NSCLC, 6.04% (active); in the assay on SN12C renal, 4.16% (active). Moreover, the growth in the assay on UO-31 renal is -34.5% (active); in the assay with TK-10 renal, 22.3%; in the assay on ACHN renal, -4.55% (active); with CAKI-1 renal, -8.21% (active); in the assay with A498 renal, -77.5% (active); in the assay on CCRF-CEM leukemia it was 0.51% (active). Also, the growth in the assay on MOLT-4 leukemia was 2.77% (active).

For the compound `CCOC(=O)c1cc(C(=O)c2cc(OC)c(OC)c(OC)c2)n2c1ccc1ccccc12`, the growth in the assay with HCT-15 colon was 25.7%; in the assay with HT29 colon, 9.65% (active); with SNB-19 CNS it was 35.1%; in the assay with U251 CNS, 49%; in the assay with PC-3 prostate, 21.9%; in the assay with SK-MEL-5 melanoma it was 9.89% (active). Moreover, the growth in the assay with UACC-62 melanoma is 32.1%; in the assay on LOX IMVI melanoma, 40.4%; in the assay with SK-MEL-28 melanoma, 55.9%; with SK-MEL-2 melanoma, 50.2%; in the assay with EKVX NSCLC, 52.2%; in the assay with SN12C renal, 25.3%. Besides, the growth in the assay with UO-31 renal is 32.2%; in the assay with TK-10 renal, 80.6%; in the assay on ACHN renal it was 33.5%; with CAKI-1 renal, 27.3%; with CCRF-CEM leukemia, 8.36% (active); in the assay on MOLT-4 leukemia it was 33.4%.

Turning to `COc1ccc(NC(=O)c2c(Nc3ccc(OC)cc3OC)n[nH]c2N)c(OC)c1`, the growth in the assay with HCT-15 colon was 104%; with HT29 colon, 102%; in the assay with SNB-19 CNS it was 90.3%; in the assay with U251 CNS it was 96.4%; in the assay on PC-3 prostate it was 90.6%; with SK-MEL-5 melanoma, 79.9%. In addition, the growth in the assay on UACC-62 melanoma is 68%; with LOX IMVI melanoma, 101%; in the assay on SK-MEL-28 melanoma it was 96.6%; in the assay on SK-MEL-2 melanoma it was 102%; in the assay on EKVX NSCLC it was 89.1%; with SN12C renal, 90%. The growth in the assay on UO-31 renal was 69.7%; with ACHN renal, 95%; in the assay on CAKI-1 renal it was 94.9%; in the assay with A498 renal it was 114%; in the assay on CCRF-CEM leukemia it was 110%; in the assay with MOLT-4 leukemia it was 78.8%.

In the case of `Cc1nc2c3c(ncn2n1)Oc1c(c(=O)[nH]c2ccccc12)C3c1ccc(Cl)cc1` (configuration not stated), the growth in the assay on HCT-15 colon is 99.6%; with HT29 colon, 102%; in the assay with SNB-19 CNS, 92%; in the assay with U251 CNS, 94.1%; in the assay on PC-3 prostate it was 83.4%; in the assay with SK-MEL-5 melanoma, 94.8%. The growth with UACC-62 melanoma is 90.6%; with LOX IMVI melanoma it was 91.1%; with SK-MEL-28 melanoma, 110%; in the assay with SK-MEL-2 melanoma it was 101%; with EKVX NSCLC, 86.6%; with SN12C renal, 97%. For the same compound, the growth with UO-31 renal was 64.5%; in the assay on TK-10 renal, 105%; with CAKI-1 renal, 83.8%; in the assay with A498 renal, 95.4%; in the assay with CCRF-CEM leukemia, 96.5%; in the assay on MOLT-4 leukemia it was 101%.

Turning to `CC(NNC(C)c1ccccc1)c1ccccc1` (configuration not stated), the growth with HCT-15 colon is 105%; in the assay on HT29 colon it was 95.2%; with SNB-19 CNS, 100%; in the assay with U251 CNS, 106%; in the assay with PC-3 prostate, 94%; with SK-MEL-5 melanoma, 101%. Further, the growth in the assay on UACC-62 melanoma was 110%; in the assay with LOX IMVI melanoma, 101%; in the assay with SK-MEL-28 melanoma, 118%; with SK-MEL-2 melanoma, 110%; in the assay on EKVX NSCLC it was 97.2%; in the assay on SN12C renal, 116%. Further, the growth in the assay with UO-31 renal is 93.1%; with TK-10 renal, 105%; with ACHN renal, 108%; in the assay with CAKI-1 renal it was 89%; in the assay on CCRF-CEM leukemia, 118%; in the assay with MOLT-4 leukemia, 113%.
